Screens from PubChem BioAssay.
LGR2 antag: inhibitors of bursicon-induced Drosophila LGR2 receptor cAMP signaling; inhibition, % at 9.99 µM; HEK293 LGR2, CRE-luciferase, bursicon-stimulated, 4 h; hit rate 0.35% among 380,000;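 active = drop in luminescence signal, shown as inhibition above about 50% in the replicate tests, limit read from the data, passing the limit was not always enough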;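 note: agonist challenge used bursicon conditioned medium at about half maximal strength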
PAX8 reporter: inhibitors of PAX8 transcriptional activity in RMG-I cells; AID 652154; RMG-I TPO-luciferase reporter, SteadyGlo, 24 h; inhibition, % at 12.6 µM; hit rate 1.2% among 360,000;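 active = mean replicate inhibition at least 60% with every replicate also reaching 60%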;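 note: luciferase light reporting Pax8 driven TPO promoter activity; plate controls were median of neutral control wells for no effect and mitoxantrone controls for full effect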
EWS-Fli block: blocks EWS/Fli oncoprotein-driven transcription; inhibition, % at 12.6 µM; A673 NR0B1-luciferase reporter, viability-normalised; hit rate 0.67% among 350,000;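 active = mean inhibition of at least 50% after viability correction, with every replicate also passing that limit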;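 note: firefly luciferase signal divided by Alamar Blue viability fluorescence both relative to DMSO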
CFTR F508del cor: CFTR F508del correction in bronchial cells | CFBE cells, YFP halide quenching; stimulated with forskolin plus potentiator P3; % fluorescence drop versus neutral controls | hit rate 0.36% among 350,000 | activity (quench increase), % at 7.58 µM;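 active = mean added fluorescence quench of at least 8% versus neutral control, with both replicates also reaching 8%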;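 note: cells transiently co-express mutant CFTR-F508del with the halide-sensitive YFP; corrector assay measuring rescue of mutant channel to the surface after 24 h compound exposure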
Numbers without * were called inactive; u = inconclusive; x = no result given; ! = not active in a repeat. A selection: hits, their analogues and other compounds. The true share with any hit is near 1.8%.

SMILES	LGR2 antag	PAX8 reporter	EWS-Fli block	CFTR F508del cor
CC(C)(C)N(Cc1ccc2c(c1)OCO2)C(=O)/C=C\S(=O)c1ccccc1 (configuration not stated)	58.8*	95.3*	46.5	-3.8
O=C1CN(S(=O)(=O)Cc2ccccc2)C[C@@H]2[C@@H](c3ccc(C#CC4CC4)cc3)[C@@H](CO)N12	2.0	79.2*	7.9	1.0
Cc1ccc(C)c(S(=O)(=O)/N=C2\C=C(NS(=O)(=O)c3ccccc3)C(=O)c3ccccc32)c1	7.0	6.0	-22.4	4.9
O=[N+]([O-])c1cc(-c2nnc(-c3ccccc3)o2)ccc1Oc1ccc(Cl)cc1	-53.0	97.8*	-50.8	-4.0
CCCNC(=O)N1[C@H](C#N)[C@H](c2ccc(C#Cc3ccc(F)cc3)cc2)[C@@H]1CO	7.7	16.3	-18.9	8.4*
COc1cc2c[n+](C)c3c4ccccc4ccc3c2cc1OC	-60.7	41.1	1.4	9.7*
CC1(C)CC(=O)C=C(c2ccc(-c3ccc(OC(F)(F)F)cc3)cc2)C1=O	-43.6	-64.3	-90.5	-2.4
COc1ccc2c(c1)c[n+](C)c1c3cc(OC)c(OC)cc3ccc21	1.6	-18.4	30.9	2.0
Cc1ccc(C)c(NC(=O)CSc2nc3c(c(=O)n2C)SC(C)C3)c1 (configuration not stated)	-7.1	10.1	3.8	8.7*
CC(C)(C)c1ccc(C(=O)NCCOc2ccccc2F)cc1	67.2*	28.7	74.9*	0.3
C[C@@H]1CCCCO[C@@H](CN(C)C(=O)Nc2ccc(C(F)(F)F)cc2)[C@@H](C)CN([C@H](C)CO)C(=O)c2cc(NS(=O)(=O)c3cccs3)ccc2O1	11.1	x	10.1	3.4
CCc1ccc(Nc2n[n+](-c3ccccc3)c(-c3ccc(OCc4ccccc4)cc3)s2)cc1	-29.9	8.4	5.7	-0.3
O=C(c1ccccc1)N1CC(=O)N2[C@H](CO)[C@@H](c3ccc(-c4ccccc4)cc3)[C@H]2C1	12.4	x	-5.3	3.2
C[C@@H]1CCCCO[C@@H](CN(C)S(=O)(=O)c2ccc(F)cc2)[C@H](C)CN([C@@H](C)CO)C(=O)c2cc(NS(=O)(=O)c3cn(C)cn3)ccc2O1	-7.5	2.2	0.8	-1.2
CCN(CC(=O)Nc1ccc(NC(C)=O)cc1)C(=O)c1ccc(N2CCC(C)CC2)c([N+](=O)[O-])c1	2.4	14.5	1.1	41.0*
Cc1cc(NC(=O)CSc2nc(C(C)(C)C)nc3ccccc23)no1	-15.7	34.2	45.9	6.9
C[C@@H]1CCCCO[C@@H](CN(C)C(=O)NC2CCCCC2)[C@H](C)CN([C@@H](C)CO)C(=O)c2cc(NC(=O)Nc3ccc(C(F)(F)F)cc3)ccc2O1	0.7	76.4*	8.5	2.5
COc1ccc(C(C)NCCC(c2ccc(OC(C)C)cc2)c2ccccc2OC)cc1 (configuration not stated)	98.7*	51.3	u	-1.7
Cc1ccnc(NC(=O)CC(NC(=O)c2ccccc2Cl)c2ccccc2)c1 (configuration not stated)	-39.3	-30.9	-87.4	-5.5
Cc1ccccc1S(=O)(=O)N1CCCCN2[C@H](CO)[C@H](c3ccc(-c4ccccc4)cc3)[C@@H]2C1	x	8.6	3.7	0.5
CNC[C@H]1Oc2ccc(NC(=O)NC(C)C)cc2CC(=O)N([C@@H](C)CO)C[C@@H]1C	-7.7	91.1*	-5.1	0.3
CCOc1ccc(C(=O)Nc2ccc(NC(=O)c3ccccc3)cc2)cc1Br	6.7	-20.7	10.5	2.6
NNC(=O)c1ccc(S(=O)(=O)N2CCc3ccccc32)cc1	9.1	2.3	5.9	-1.0
Cc1ccc(N=Nc2ccc3ccccc3c2O)cc1	30.1	-26.1	54.7*	-1.1
COc1cccc(NC(=O)C2C3C=CC4(O3)C2C(=O)N(C2CC2)C4C(=O)NC2CCCCC2C)c1 (configuration not stated)	x	5.1	x	x
SMILES	LGR2 antag	PAX8 reporter	EWS-Fli block	CFTR F508del cor
C[C@H](O)C#Cc1ccc2c(c1)O[C@H](CN(C)Cc1ccc(-c3ccccc3)cc1)[C@H](C)CN([C@H](C)CO)S2(=O)=O	20.3	40.6	11.9	-2.4
C[C@H](CO)N1C[C@H](C)[C@@H](CN(C)Cc2ccc(C(=O)O)cc2)Oc2ncc(C3=CCCC3)cc2C1=O	-3.8	-4.2	-7.4	1.2
COc1ccc(-c2cc(C(=O)N3CCCC3)no2)cc1	74.7*	-0.9	42.0	-0.2
Cc1ccc(C(=O)N/C(=C\c2ccc(-c3ccc(Br)cc3)o2)C(=O)NCCCN(C)C)cc1	u	94.7*	51.5*	-2.7
O=C(C[C@@H]1CC[C@@H]2[C@H](COC[C@H](O)CN2C(=O)Nc2ccc(Cl)c(Cl)c2)O1)NCc1ccc(Cl)c(Cl)c1	7.8	9.1	2.0	0.2
CN(CC(=O)Nc1ccc(Cl)c(C(F)(F)F)c1)C(=O)C1CC(=O)N(C2CCCC2)C1 (configuration not stated)	-0.6	-0.1	12.0	-0.3
C[C@@H]1CN([C@@H](C)CO)C(=O)c2c(c3ccccc3n2C)-c2ccccc2CO[C@H]1CN(C)Cc1ccc(-c2ccccc2)cc1	23.5	x	-5.8	2.2
O=C1Nc2cnc(Cl)nc2Nc2ccc(Cl)cc21	-16.8	-8.3	-10.4	2.6
O=C(C[C@@H]1C[C@H]2c3cc(NS(=O)(=O)c4ccc(F)cc4)ccc3O[C@H]2[C@H](CO)O1)NCc1ccccc1	-8.9	47.6	-2.1	-3.5
Nc1ccc(S(=O)(=O)Nc2cnc3ccccc3n2)cc1	-9.4	-14.9	-14.8	11.5*!
CC(=NNC(=S)N1CCN(C2CCCCCC2)CC1)c1ccccn1	-17.6	94.4*	48.0	5.1
Cc1cc(Oc2ccccc2)nc(-c2ccccc2)n1	3.8	x	x	x
O=C(Nc1ccc(Cl)c(C(F)(F)F)c1)NC1CC2CCCC(C1)N2Cc1ccccc1 (configuration not stated)	82.2*	29.5	17.9	-3.4
COc1ccc2[nH]c3c(c2c1)CCN1C(=O)N([C@@H](C)C(=O)NCc2ccc(C)cc2)C(=O)[C@]31C	86.0*	x	6.6	2.4
CC(=O)NC(c1ccc(Cl)cc1Cl)c1ccc2cccnc2c1O (configuration not stated)	43.5	83.3*	46.6	10.0*
CCCC[C@H](CN[C@@H](CNC)[C@H](C)CC)NCCC12CCC(CC1)C2	34.8	26.6	57.2*	-1.2
COc1ccc(CNS(=O)(=O)c2cc(Cl)ccc2N2CC[C@@H](O)C2)cc1	-13.0	45.7	54.9*	2.8
C[C@H]1CN([C@@H](C)CO)C(=O)Cc2cc(NC(=O)Nc3ccc(C(F)(F)F)cc3)ccc2O[C@@H]1CN(C)S(=O)(=O)c1ccc(F)cc1	13.6	13.7	-3.8	1.3
COc1cc2ccccc2cc1C(=O)N/N=C/c1cccs1	-16.2	41.4	58.5*	1.2
CN(C)S(=O)(=O)c1cccc(NC(=S)NC(=O)C2CCCCC2)c1	-38.6	-36.7	-25.6	x
CCc1ccc(Nc2n[n+](-c3ccccc3)c(-c3c(Cl)cccc3Cl)s2)cc1	44.1	101.4*	40.3	7.9
COc1cc2c(c(OC)c1OC)-c1ccc(SC)c(=O)cc1C(NC(=O)c1ccccc1)CC2 (configuration not stated)	-4.9	67.0*	29.5	0.2
C[C@@H]1CN([C@H](C)CO)C(=O)c2cc(NS(=O)(=O)c3ccc(Cl)cc3)ccc2O[C@@H](C)CCCCO[C@@H]1CN(C)S(=O)(=O)c1ccc(F)cc1	-29.0	23.1	-1.1	0.4
COc1cc(OC)cc(C(=O)NCC(=O)OCC(=O)c2cc(C)n(Cc3ccco3)c2C)c1	-7.1	91.7*	1.8	x
O=C(Nc1cccc(/C=C/c2nc3ccccc3c(=O)[nH]2)c1)c1ccccc1Cl	-42.0	-34.5	-76.2	-1.7
